Assay results as given in PubChem BioAssay (NCATS).
Results filed as inconclusive are left out. Calls of active or inactive are those of the source. The call rests on the fitted dose curve; in most records, active means well fitted curve in either direction with a large enough effect (not every such curve was filed as active); inconclusive means small, poorly fitted or top-dose-only effect, or another doubt; inactive means flat fitted curve, though single readings scatter.

Molecular target: Mitogen-activated protein kinase 10 (Mus musculus) (UniProt Q61831)
Assay: JNK3 AlphaScreen Assay (AID 530);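 further: kinase came from lysate of stimulated human HepG2 cells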
Details: JNK3 lysate, c-Jun phosphorylation; series mostly up to 57.1 µM
Source text: NIH Chemical Genomics Center [NCGC]
NIH Molecular Libraries Screening Centers Network [MLSCN]
The c-jun N-terminal kinase (JNK) family are serine/threonine protein kinases that phosphorylate c-jun, a component of the transcription factor […] (AP-1). JNK kinases are members of the mitogen-activated protein kinase family including the extracellular regulated kinases and p38 kinases. Three JNK genes (JNK 1, 2, and 3) have been identified in humans so far. JNK1 and JNK2 have a broad distribution and JNK3 is primarily found in neuronal tissues and cardiac myocytes.
JNK3 has been under consideration as a target for the treatment of neurodegenerative disorders. […] JNK pathway is also involved in pathological process in a mouse model of Parkinson's disease (Xia et al., 2001).
Given these potential tissue distributions and links to neuroprotection, JNK3 inhibitors should provide useful investigational tools to study the role of this kinase in several diseases including, arthritis, stroke, myocardial infarction, ischemic injury and Parkinson's disease.
A homogeneous AlphaScreen is developed to measure the activity of JNK3. AlphaScreen is a two bead-based proximity-dependent chemical energy transfer luminescent assay platform. The phosphorylation of a biotinylated c-jun substrate by JNK3 can be detected with an antibody raised against phosphorylated c-jun. This process brings streptavidin donor beads and Protein-A acceptor beads to within a proximity range of <200 nm, and subsequently lead a chemical luminescent reaction upon exciting donor beads with 680 nm laser excitation light. Inhibition of JNK3 activity by small molecules and subsequent decrease in the antibody binding to biotinylated c-jun could attenuate or abolish this chemical luminescent reaction.
Yang DD, Kuan CY, Whitmarsh AJ, Rincon M, Zheng TS, Davis RJ, Rakic P and Flavell RA (1997) Absence of excitotoxicity-induced apoptosis in the hippocampus of mice lacking the Jnk3 gene. Nature 389:865-870. [PMID: 9349820]
Herdegen T, Claret FX, Kallunki T, Martin-Villalba A, Winter C, Hunter T, and Karin M (1998) Lasting N-terminal phosphorylation of c-Jun and activation of c-Jun N-terminal kinases after neuronal injury. J.Neurosci. 18:5124-5135. [PMID: 9651196]
Xia XG, Harding T, Weller M, Bieneman A, Uney JB and Schulz JB (2001) Gene transfer of the JNK interacting protein-1 protects dopaminergic neurons in the MPTP model of Parkinson's disease. Proc.Natl.Acad.Sci.U.S.A. 98:10433-10438.
NCGC Assay Protocol Summary:
GST-cJun (1-79) (Stratagene, La Jolla CA, #205145) was biotnylated by PerkinElmer (PerkinElmer-BioSignalInc. Montreal, Canada) and was detectable by the streptavidin Donor beads. Anti-(phospho)cJun (Ser73) antibody was from UpState (Charlottesvilles, VA, #06-659). JNK3-containing lysates were generated from HepG2 cells and pre-activated by interleukin1-beta and tumor necrosis factor alpha. All reagents were stored at -20 C before using. Phosphorylated biotinylated-GST-cJun was recognized by Anti-(phospho)cJun (Ser73) antibody and this process brings acceptor and donor beads together. Therefore JNK3 phosphorylation of cJun can be measured by Alpha reading by EnVision (PerkinElmer, Boston, MA).
The composition of kinase buffer was (in mM) 20 tris- HCl (pH 7.6) 10 MgCl2, 1 DTT, and 0.1 Na3VO4 and 0.01% Tween-20. Beads were diluted in detection buffer containing (in mM) 20 tris-HCl (pH 7.7), 20 NaCl and 80 EDTA and 0.3% BSA. The assay was performed at room temperature. All compounds were screened as titrations from 0.6 nM to 46 uM final concentration. The assay was performed in 1536-well format (white solid bottom and untreated) as follows:
Sequence,Parameter,Value,Description
1,Reagent,3 uL,Biotin-GST-cJun, Anti-(phospho)cJun and pre-activated JNK3-containing lysates
2,Compound,23 nL,Final concentration was 0.6nM to 46uM
3,Time,15 minutes,Room Temperature
4,Reagent,1 uL,ATP final concentration 10uM
6,Reagent,0.5 uL,2ng/well bead mixture
[…]

With `COCCOC(=O)c1ccccc1C(=O)OCCOC` as the molecule, how does the outcome read?
The outcome was “inactive”.

Which outcome does the source give for `Cc1cccc2cccnc12` here?
Its outcome is “inactive”.

For `CC(C)(O)CCC(C)(C)O`, which outcome is on record?
The outcome was “inactive”.

Which outcome does the source give for `Oc1c(Cl)ccc(Cl)c1Cl` here?
Its outcome is “inactive”.

How did the outcome turn out when `Cc1cscn1` was run?
The outcome was “inactive”.

With `C=CCn1c(=O)n(CC=C)c(=O)n(CC=C)c1=O` as the molecule, how does the outcome read?
Its outcome is “inactive”.

`CC(C)Cc1nccs1` was tested. Which outcome did it give?
Its outcome is “inactive”.

How did the outcome turn out when `CC(=O)c1ccccc1[N+](=O)[O-]` was run?
Its outcome is “inactive”.

For `Nc1cc([N+](=O)[O-])ccc1C(=O)O`, which outcome is on record?
Its outcome is “inactive”.

Which outcome does the source give for `CCCCC(CC)CNCC(CC)CCCC` (stereo not given) here?
Its outcome is “inactive”.

Which outcome does the source give for `OC(CCl)CCl` here?
The outcome was “inactive”.

For `C=Cc1ccccn1`, which outcome is on record?
Its outcome is “inactive”.

With `Cc1cccc(C(=O)O)c1` as the molecule, how does the outcome read?
Its outcome is “inactive”.

Which outcome does the source give for `CCCCOCCOCCOCCCC` here?
The outcome was “inactive”.

Which outcome does the source give for `CC=C(Cl)Cl` here?
The outcome was “inactive”.

With `CCCCC(CC)CO` (stereo not given) as the molecule, how does the outcome read?
Its outcome is “inactive”.

How did the outcome turn out when `ON=C1CCCCC1` was run?
Its outcome is “inactive”.

How did the outcome turn out when `Cc1ccccc1C=O` was run?
The outcome was “inactive”.

For `CC(=O)Nc1cccc(N)c1`, which outcome is on record?
The outcome was “inactive”.

With `CO[Si](CCCNCCC[Si](OC)(OC)OC)(OC)OC` as the molecule, how does the outcome read?
The outcome was “inactive”.

Which outcome does the source give for `O=Cc1ccccc1Cl` here?
Its outcome is “inactive”.

For `O=C1OC(=O)c2c(Cl)c(Cl)c(Cl)c(Cl)c21`, which outcome is on record?
The outcome was “inactive”.

How did the outcome turn out when `CC/C=C/C#N` was run?
The outcome was “inactive”.

`C/C(C=O)=C/c1ccccc1` was tested. Which outcome did it give?
Its outcome is “inactive”.

For `CCOC(=O)OCC`, which outcome is on record?
The outcome was “inactive”.

For `O=C(O)c1ccc(C(=O)O)cc1`, which outcome is on record?
The outcome was “inactive”.

For `CC(O)CC(C)O` (stereo not given), which outcome is on record?
The outcome was “inactive”.

Which outcome does the source give for `CC(=O)C1(C)CC2=C(CCCC2(C)C)CC1C` (stereo not given) here?
Its outcome is “inactive”.

`Cc1ccc(Cl)cc1N` was tested. Which outcome did it give?
Its outcome is “inactive”.

How did the outcome turn out when `CCOCC(=O)O` was run?
Its outcome is “inactive”.

`Cc1cc(C2(c3cc(C)c(O)cc3C)OS(=O)(=O)c3ccccc32)c(C)cc1O` was tested. Which outcome did it give?
The outcome was “inactive”.

With `CC/C(C)=N/O` as the molecule, how does the outcome read?
Its outcome is “inactive”.

Which outcome does the source give for `c1ccc2c(c1)Oc1ccccc1S2` here?
The outcome was “inactive”.

For `CCCCCCCCCCCCOCC1CO1` (stereo not given), which outcome is on record?
Its outcome is “inactive”.

With `C=C(C)C1CC=C(C)C(OC(C)=O)C1` (stereo not given) as the molecule, how does the outcome read?
Its outcome is “inactive”.

For `CC(=O)c1cccc([N+](=O)[O-])c1`, which outcome is on record?
Its outcome is “inactive”.

With `CCOc1cc(OCC)c(C(C)=O)cc1OCC` as the molecule, how does the outcome read?
The outcome was “inactive”.

For `O=C(O)c1cc(Cl)cc(Cl)c1`, which outcome is on record?
Its outcome is “inactive”.

Which outcome does the source give for `COc1ccc(OC)cc1` here?
Its outcome is “inactive”.

With `O=C(O)c1cccc([N+](=O)[O-])c1` as the molecule, how does the outcome read?
The outcome was “inactive”.
